Bioassay records (PubChem)
Hits are enriched below; roughly 7.3% of the tested compounds scored in any of these assays.
SMN2 splice enh: enhancers of SMN2 splice variant expression; HEK293 SMN2-luciferase splicing reporter, luminescence, 30-36 h; Potency, µM (series often up to 46.1 µM), inactives show at the highest dose activity change, positive = activation, usual class: activators; 2.8% of 210,000 active; further: % of control where 0% means no effect; nearly all actives have a fitted effect of over 55% in size
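HEK293 cells carry an SMN2 minigene-luciferase reporter in which exon 7 inclusion puts luciferase in frame. Cells were seeded at 2000 cells/well, attached for 10-12 hours, then exposed to compounds for 30-36 hours at 37C before ONE-Glo luminescence.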
Rab9 promoter act: Rab9 promoter activation; Huh7 Rab9 promoter-luciferase reporter, luminescence, 24 h; Potency, µM (top dose mostly 9.22 µM), without a hit: at the highest dose activation, negative = inhibition, usual class: activators; 2.8% of 320,000 active; further: % of control where 0% means no effect; nearly all actives have a fitted effect of over 60% in size
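Huh7 reporter line, Rab9 promoter upstream of luciferase. Compound exposure 24 h at 37 °C in reduced-serum medium with 10% FBS. Read-out: luminescence.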
NPC1 prom act: activates the NPC1 promoter. 2.4% of 320,000 active. Potency, µM (series often up to 9.22 µM), for inactives: at the highest dose activation, most hits filed as activators. Huh7 NPC1 promoter luciferase reporter, 24 h; further: % of control where 0% means no effect; nearly all actives have a fitted effect of over 60% in size
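Quantitative HTS used a cell-based reporter: Huh7 cells stably bearing the NPC1 promoter upstream of luciferase were treated with compounds for 24 h, and promoter activation was read as luminescence.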
KinaseGlo FLuc: Kinase-Glo luciferase inhibition (counter-screen) | Q27757 | Kinase-Glo luciferase, ATP luminescence, 8 min | Potency, µM (titrated, usually from 38.3 µM), without a hit: at the top dose activity change, negative = inhibition, actives largely listed as inhibitors | 0.28% of 200,000 active | AID 1379; further: on the % scale 0 is the no-effect control and ±100 the full control effect; nearly all actives have a fitted effect of over 60% in size
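Recombinant Kinase-Glo luciferase, 10 uM ATP (linear range), luciferin; imidazole pH 7.2 / KCl / MgCl2 / Tween / BSA buffer; 8 min RT; luminescence.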
ELG1 genotox: genotoxicity induction in ELG1-luciferase HEK293T cells. 1.3% of 330,000 active. AID 504466. Potency, µM (highest dose often 46 µM), without a hit: top-dose activity change, positive = activation, actives largely listed as activators. HEK293T ELG1-luciferase reporter, luminescence, 16 h; further: % of control where 0% means no effect; nearly all actives have a fitted effect of over 60% in size
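HEK293T cells expressing luciferase-tagged ELG1 were exposed to compound or DMSO vehicle for 16 hr at 37 °C and 5% CO2. Luciferase activity was then measured with ONE-Glo after 30 min at room temperature.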
FLuc counter: counter-screen for miR-21 project: firefly luciferase inhibitors or activators. purified FLuc, Km substrates, luminescence inhibition. Potency, µM (highest dose often 57.5 µM), for the others: top-dose activity change, negative = inhibition, usual class: inhibitors. AID 588342. 6.9% of 360,000 active. P08659;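 further: plate controls were vehicle for no effect and reference inhibitor for full effect; nearly all actives have a fitted effect of over 55% in size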
Target sequence (P08659 whole entry, looked up): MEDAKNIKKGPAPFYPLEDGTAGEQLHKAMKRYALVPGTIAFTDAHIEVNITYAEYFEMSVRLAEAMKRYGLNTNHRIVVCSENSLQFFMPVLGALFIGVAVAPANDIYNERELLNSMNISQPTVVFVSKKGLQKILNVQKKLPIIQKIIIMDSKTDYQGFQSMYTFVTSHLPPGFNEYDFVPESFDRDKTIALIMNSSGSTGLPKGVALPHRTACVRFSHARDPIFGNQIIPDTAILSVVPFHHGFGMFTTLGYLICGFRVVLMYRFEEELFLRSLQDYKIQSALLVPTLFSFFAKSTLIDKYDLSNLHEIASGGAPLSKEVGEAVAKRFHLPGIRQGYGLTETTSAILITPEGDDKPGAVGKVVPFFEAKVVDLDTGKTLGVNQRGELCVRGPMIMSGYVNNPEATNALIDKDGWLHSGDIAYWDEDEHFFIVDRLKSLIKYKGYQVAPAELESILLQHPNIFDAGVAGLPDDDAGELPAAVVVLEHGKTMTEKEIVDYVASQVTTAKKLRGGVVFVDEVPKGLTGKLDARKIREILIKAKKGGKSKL
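Purified P. pyralis luciferase, 10 nM final, with Km-level 10 uM D-luciferin and 10 uM ATP in 50 mM Tris acetate pH 7.5, 10 mM Mg acetate, 0.01% Tween-20, 0.05% BSA; 6-point qHTS titration about 60 µM downward; luminescence read.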
Starred values were filed as active, the others as inactive; ? = inconclusive; . = no result shown; [ ] = dose if it differs, or a comment. The call rests on the fitted dose curve; in most records, active means well fitted curve in the direction sought with a large enough effect; inconclusive means small, poorly fitted or top-dose-only effect, or another doubt; inactive means no such curve, though single readings can be large; an effect the other way counts as inactive or inconclusive. Potency means the concentration at half of the fitted maximal effect.

SMILES	SMN2 splice enh	Rab9 promoter act	NPC1 prom act	KinaseGlo FLuc	ELG1 genotox	FLuc counter
COc1ccc(C(=O)OCC(=O)c2ccc[nH]2)cc1	.	?	?	.	?	27µM*
Cc1ccccc1C(=O)Nc1nnc(S(=O)(=O)N2CCc3ccccc32)s1	.	.	.	.	.	2%
CC(C)(C)c1ccc(C(=O)Nc2ccc([N+](=O)[O-])cn2)cc1	2.8µM*	1µM*	0.71µM*	1%	?	1.9µM*
CC(C)(C)C(=O)Nc1ccc(C(=O)Nc2cccnc2)cc1	?	4µM*	?	0%	21µM*	21µM*
Cc1cc(NC(=O)c2ccccc2F)ccc1-c1nc2ccccc2s1	.	.	.	.	.	0.67µM*
COc1ccc(NC(=O)C(=O)NCC2(c3ccccc3)CCCC2)c(OC)c1	-1%	.	.	.	.	-9%
CC(C)C(=O)Nc1ccc(NC(=O)c2ccc([N+](=O)[O-])cc2Cl)cc1	-12%	-2%	-4%	-1%	0%	2%
COc1ccccc1N1CCN(c2nc(-c3ccc(C)cc3)nc3ccccc23)CC1	.	.	.	.	.	-1%
CC(=O)c1c(C)[nH]c(C(=O)Nc2ccccn2)c1C	.	3.2µM*	1.3µM*	.	10µM*	9.5µM*
O=C(/C=C/c1ccccc1)N1CCCN(C(=O)/C=C/c2ccccc2)CC1	-9%	5%	8%	-1%	3%	?
Cc1ccc(S(=O)(=O)c2c(Nc3cc(F)ccc3F)sc(C(=O)c3ccc(F)cc3)c2N)cc1	-9%	.	.	.	.	-1%
COc1cccc(N2C(=O)CSC23C(=O)N(CC(=O)Nc2cc(C)ccc2C)c2ccccc23)c1 (stereo unspecified)	.	.	.	.	.	2%
COc1ccc(CCNC(=O)c2cc(Nc3cc(C)cc(C)c3)nc3ccccc23)cc1OC	1%	.	.	.	.	6µM*
COc1ccc(-n2ccnc(NCc3ccc(Cl)cc3)c2=O)cc1	.	.	.	.	.	1%
CCOC(=O)c1csc(NC(=O)COc2ccc(Cl)cc2Cl)n1	-8%	-8%	-2%	-4%	0%	24µM*
CSc1nn(Cc2ccccc2C)c(NC(C)=O)c1S(=O)(=O)c1ccc(C)cc1	.	.	.	.	.	2%
CCc1ccc(Nc2nnc(SCC(=O)NC(=O)CN3CCCC3=O)s2)cc1	.	3%	0%	.	7%	3µM*
Cc1ccc(NC(=O)CN2C(=O)c3cccnc3Oc3ccc(Cl)cc32)cc1	.	.	.	.	.	-8%
CCCSc1ncc(Cl)c(C(=O)Nc2c(C(=O)c3ccc(F)cc3)oc3ccccc23)n1	-3%	.	.	.	.	0%
CCCc1ccc(-c2ccc(C(=O)Oc3ccc(Br)cc3)cc2)nc1	4%	.	.	.	.	-4%
Cc1cc(N/N=C/c2cccc(Cl)c2)nc(-n2nc(C)cc2C)n1	.	-1%	1%	.	-11%	-19%
Cc1ccc(C(=O)Nc2cccc(C(=O)N/N=C/c3ccccc3F)c2)cc1	.	1.6µM*	2µM*	.	?	5.4µM*
Cc1ccc(NC(=O)c2cc3c(s2)CCC3)cc1S(=O)(=O)N1CCOCC1	-36%	-4%	4%	-2%	-15%	13µM*
Cc1nc2c(-c3ccc(F)cc3)c(C)nn2c(C)c1CCC(=O)NCc1cccc(Cl)c1	-7%	.	.	.	.	1%
CCCC(=O)N1CCN(c2nc3ccc(F)cc3s2)CC1	.	.	.	.	.	11µM*
CC(NC(=O)c1ccccc1)(C(=O)O)C(=O)O	-11%[9.22 µM]	.	.	-4%[7.66 µM]	.	.
O=C(/C=C/c1ccccc1)Nc1cc(C(=O)O)cc(C(=O)O)c1	-2%	0%	1%	2%	1%	-19%
Cc1ccc(/C=C2\SC(=S)N(/N=C/c3cc([N+](=O)[O-])ccc3O)C2=O)o1	.	-6%	-1%	.	-4%	24µM*
CC(C)(C)c1ccc(C(=O)NNC(=S)NC(=O)c2cccnc2)cc1	.	4%	3%	.	-1%	19µM*
